{"source": "PubChem BioAssay AID1745847", "about": "(National Center for Advancing Translational Sciences (NCATS), 2022)", "note": "Hit rate of the full screen: of about 2,100 compounds, about 670 (32%) were called active. Not shown: some 50% with an inconclusive outcome. The list shows a part of the results. Values without a mark were called inactive. The call rests on the fitted dose curve; in most records, active means well fitted inhibition curve with a large enough effect; inconclusive means small, poorly fitted or top-dose-only effect; inactive means no such curve, though single readings can be large or run the other way. On the % scale 0 is the no-effect control and ±100 the full control effect; potency means the concentration at half of the fitted maximal effect.", "data": [{"experiment": "CMV-Luciferase Counterscreen for Inhibitors of ATXN expression; further: nearly all actives have a fitted effect of over 55% in size", "settings": "HEK-293 CMV-luciferase reporter, luminescence, 24 h; series mostly up to 57.5 µM; activity change, negative = inhibition: at the top concentration", "values": [{"smiles": "C=CCOc1ccc(CNc2ccc3[nH]c(=O)[nH]c3c2)cc1OC", "activity change, negative = inhibition": "24.3%"}, {"smiles": "CC(=O)N1CCN(c2ccc(Oc3ccc([N+](=O)[O-])c(C(F)(F)F)c3)cc2)CC1", "Potency": "7.94 µM (active)"}, {"smiles": "COc1ccc(CNC(=O)CSc2nc(-c3ccccc3)cc(-c3cccs3)c2C#N)cc1", "activity change, negative = inhibition": "16% [at 11.4 µM]"}, {"smiles": "CCCCC(=O)N(C)c1c(CC)nc2c(OCc3ccc(Cl)cc3Cl)cccn12", "Potency": "3.55 µM (active)"}, {"smiles": "C=CCc1cccc(/C=N/NC(=O)CCC(=O)Nc2ccc(F)cc2)c1O", "Potency": "3.98 µM (active)"}, {"smiles": "COc1cc(C(=O)OC(C)C(=O)N2CCc3ccccc3C2)ccc1OCC(=O)N1CCOCC1", "note": "(stereo not drawn)", "activity change, negative = inhibition": "-9.5% [at 11.4 µM]"}, {"smiles": "O=C(C1CCCCC1)N1CCN(c2ccnc3cc(Cl)ccc23)CC1", "Potency": "5.01 µM (active)"}, {"smiles": "COC(=O)N/N=C/c1cn(CC(C)COc2ccccc2)c2ccccc12", "note": "(stereo not drawn)", "Potency": "17.8 µM (active)"}, {"smiles": "COc1cc(C#Cc2c(-c3cncn3C)n(C)c3ccc(-c4ccc(CN5CCOCC5)cc4)cc23)cc(OC)c1", "activity change, negative = inhibition": "-6.42% [at 11.4 µM]"}, {"smiles": "N=c1c2c(n(Cc3ccc(Cl)cc3)c3c1CCC3)CCC2", "Potency": "0.708 µM (active)"}, {"smiles": "Cc1c(C(=O)Nc2nonc2-c2ccc(F)cc2)oc2ccc(F)cc12", "Potency": "11.2 µM (active)"}, {"smiles": "O=[N+]([O-])c1c(Nc2ccccn2)cc(Cl)c2nonc12", "Potency": "11.2 µM (active)"}, {"smiles": "CC1CCN(Cc2c(C(=O)N/N=C/c3ccccc3O)nnn2-c2nonc2N)CC1", "Potency": "1.58 µM (active)"}, {"smiles": "Cc1cccc2c1-c1sc(C(=O)Nc3ccccc3N3CCN(C)CC3)cc1CO2", "Potency": "22.4 µM (active)"}, {"smiles": "O=C(CSc1n[nH]c(-c2ccccn2)n1)Nc1ccc(Cl)cc1", "Potency": "0.794 µM (active)"}, {"smiles": "N#CC1=C(N)N2C(=C(C#N)C1c1cccc(Br)c1)Nc1ccccc12", "note": "(stereo not drawn)", "Potency": "3.55 µM (active)"}, {"smiles": "N#CCc1nc2ccccc2c(=O)[nH]1", "activity change, negative = inhibition": "-6.07%"}, {"smiles": "O=C(CCc1ccccc1)N/N=C/c1cc(Br)ccc1O", "Potency": "0.891 µM (active)"}, {"smiles": "CCCC(=O)NC(c1ccc(OC)c(OC)c1)c1cc(Cl)c2cccnc2c1O", "note": "(stereo not drawn)", "Potency": "4.47 µM (active)"}, {"smiles": "C/C(=N\\NC(=O)Cc1ccc(Cl)cc1)c1ccccc1O", "Potency": "11.2 µM (active)"}, {"smiles": "O=C(N/N=C/c1cc([N+](=O)[O-])ccc1O)c1cccc(N2CCCC2=O)c1", "Potency": "7.94 µM (active)"}, {"smiles": "O=C(Nc1nnc(C2CC2)o1)c1ccc(S(=O)(=O)N2CCCc3ccccc32)cc1", "Potency": "7.08 µM (active)"}, {"smiles": "N#C/C(=C\\C=C\\c1ccccc1[N+](=O)[O-])C(=O)NCc1ccccc1", "Potency": "3.16 µM (active)"}, {"smiles": "Cc1ccc(-c2nc3cc(Br)cnc3nc2-c2ccc(C)cc2)cc1", "activity change, negative = inhibition": "-25.9% [at 11.4 µM]"}, {"smiles": "CC1(C)c2[nH]c3ccccc3c2C[C@H]2C(=O)N(Cc3cccc(F)c3)C(=O)N21", "Potency": "20 µM (active)"}, {"smiles": "Cn1nnnc1Sc1ncnc2scc(-c3ccc[nH]3)c12", "Potency": "20 µM (active)"}, {"smiles": "CC1CCCN(S(=O)(=O)c2ccc(C(=O)Nc3nnc(-c4ccccc4Cl)o3)cc2)C1", "note": "(stereo not drawn)", "Potency": "1.26 µM (active)"}, {"smiles": "O=C(NN=Cc1c(O)ccc2ccccc12)c1ccc2c(c1)OCO2", "Potency": "2.24 µM (active)"}, {"smiles": "O=C(OCCN1C(=O)c2cccc3c(N4CCOCC4)ccc(c23)C1=O)c1ccccc1Cl", "Potency": "15.8 µM (active)"}, {"smiles": "O=C(COc1ccc(Br)cc1CO)Nc1ccc(S(=O)(=O)N2CCCCC2)cc1", "Potency": "17.8 µM (active)"}, {"smiles": "CC(C)[C@H](CO)Nc1nc(NCc2ccc(S(N)(=O)=O)cc2)c2ncn(C(C)C)c2n1", "activity change, negative = inhibition": "41.8% [at 11.4 µM]"}, {"smiles": "Nc1ccc(Oc2ccccc2-c2ccccc2)cc1", "Potency": "2 µM (active)"}, {"smiles": "Cc1ccc(-c2cn(-c3ccc(OC(F)F)cc3)c3[n+]2CCCCC3)cc1", "Potency": "12.6 µM (active)"}, {"smiles": "COc1ccc(-c2nn(-c3ccccc3)cc2C(=O)NC(=S)NNC(=O)c2ccncc2)cc1", "Potency": "8.91 µM (active)"}, {"smiles": "Cc1cc(C)c2c(CC(=O)Nc3ccc(Cl)cn3)coc2c1", "activity change, negative = inhibition": "21.1% [at 11.4 µM]"}, {"smiles": "O=C(C1CC(=O)N(c2ccc3c(c2)OCCO3)C1)N1CCN(c2ccccc2)CC1", "note": "(stereo not drawn)", "activity change, negative = inhibition": "-8.65% [at 11.4 µM]"}, {"smiles": "Cc1nc2ccc(NC(=O)c3cccc(S(=O)(=O)N(C)c4ccccc4)c3)cc2s1", "Potency": "3.55 µM (active)"}, {"smiles": "CC[C@@H]1C(c2cccc(Cl)c2)=NN(c2ccc(Br)cc2)[C@H]1C(=O)N1CCOC1=O", "activity change, negative = inhibition": "3.07%"}, {"smiles": "O=C(/C=C/c1ccc(Cl)cc1)Nc1ccc(CN2CCOCC2)cc1", "Potency": "3.16 µM (active)"}, {"smiles": "Cc1cc(N2CCN(C)CC2)ccc1NC(=O)c1ccc(-c2ccc(Cl)cc2)o1", "activity change, negative = inhibition": "-27.1%"}, {"smiles": "Cc1ccc(NS(=O)(=O)c2ccc(NC(=O)C(C)Sc3ccc(Cl)cc3)cc2)c(C)c1", "note": "(stereo not drawn)", "Potency": "25.1 µM (active)"}, {"smiles": "NNC(=O)/C(=N/Nc1ccccc1)S(=O)(=O)c1ccc(Cl)cc1", "Potency": "3.55 µM (active)"}, {"smiles": "C=CCn1cnc2c(c1=O)c1nc3ccccc3nc1n2/N=C/c1cc(OC)c(OC)c(OC)c1", "activity change, negative = inhibition": "-11.7%"}, {"smiles": "COc1ccc(Nc2c3ccccc3nc3ccccc23)cc1", "Potency": "10 µM (active)"}, {"smiles": "O=C(CNC(=O)c1ccccc1F)N/N=C/c1cc(Br)ccc1OC(=O)/C=C/c1ccco1", "Potency": "12.6 µM (active)"}, {"smiles": "Cc1ccc(-c2c(C#N)c(N)n3c(nc4ccccc43)c2C#N)cc1", "Potency": "7.08 µM (active)"}, {"smiles": "Cc1cc(C(=O)N/N=C/c2cc(Br)cc(Br)c2OC(=O)c2cccc(F)c2)n[nH]1", "Potency": "4.47 µM (active)"}, {"smiles": "Cc1onc(-c2c(F)cccc2Cl)c1C(=O)Nc1nnc(C(F)(F)F)s1", "Potency": "1.41 µM (active)"}, {"smiles": "COc1cc(/C=C/c2ccc3cccc(O)c3n2)cc(OC)c1OC", "activity change, negative = inhibition": "16.4%"}, {"smiles": "Cc1cc(O)c(C(C)C)cc1N=Cc1ccc(N(C)C)cc1", "activity change, negative = inhibition": "0.592% [at 11.4 µM]"}, {"smiles": "COc1ccccc1CNc1nc(NCc2cccc(OC)c2OC)c2sccc2n1", "Potency": "17.8 µM (active)"}, {"smiles": "O=C(N/N=C/c1cc([N+](=O)[O-])ccc1O)c1cccc2cc[nH]c12", "Potency": "2.82 µM (active)"}, {"smiles": "O=c1nc(N/N=C/c2ccccn2)cn[nH]1", "Potency": "14.1 µM (active)"}, {"smiles": "COc1cc2[nH]c(=O)n(CCCCCC(=O)N3CC=C(c4ccccc4)CC3)c(=O)c2cc1OC", "Potency": "3.16 µM (active)"}, {"smiles": "O=C(NNC1=Nc2ccccc2SC1)c1ccc(Cl)cc1", "Potency": "1.78 µM (active)"}, {"smiles": "O=C(N/N=C/c1ccc([N+](=O)[O-])o1)c1ccc2c(c1)OCO2", "Potency": "12.6 µM (active)"}, {"smiles": "CC1CCCCC1NC(=O)/C(C#N)=C/C=C/c1ccccc1[N+](=O)[O-]", "note": "(stereo not drawn)", "Potency": "3.55 µM (active)"}, {"smiles": "O=C1CCCC(O)=C1C=NCc1ccccc1", "activity change, negative = inhibition": "6.36% [at 11.4 µM]"}, {"smiles": "CCOc1ccc(NC(=O)Nc2nnc(CC(=O)NCc3ccccc3)s2)cc1", "activity change, negative = inhibition": "-1.51%"}, {"smiles": "CC(=O)Nc1ccc(C(=O)N/N=C/c2cc(Br)cc(Br)c2O)cc1", "Potency": "11.2 µM (active)"}, {"smiles": "O=[N+]([O-])c1ccc(C[n+]2cccc3ccc4cccnc4c32)cc1", "Potency": "3.16 µM (active)"}, {"smiles": "Cc1cc(C)c2c(N)c3cccc(C)c3nc2n1", "Potency": "10 µM (active)"}, {"smiles": "CCn1c2ccccc2c2cc(NC(=O)COC(=O)c3ccccc3F)ccc21", "activity change, negative = inhibition": "9.52% [at 11.4 µM]"}, {"smiles": "CCc1ccc(-c2csc(NC(=O)C3CC(=O)N(c4ccc5c(c4)OCCO5)C3)n2)cc1", "note": "(stereo not drawn)", "Potency": "10 µM (active)"}, {"smiles": "C/C(=N\\NC(=O)CN(c1ccccc1)S(C)(=O)=O)c1ccccc1O", "Potency": "12.6 µM (active)"}, {"smiles": "Oc1c(C(Nc2cccc(C(F)(F)F)c2)c2ccncc2)ccc2cccnc12", "note": "(stereo not drawn)", "Potency": "3.98 µM (active)"}, {"smiles": "Cc1nc2ncnn2c(N2CCN(c3cccc(C(F)(F)F)c3)CC2)c1C", "Potency": "2.51 µM (active)"}, {"smiles": "CCOC(=O)/C=C/C(=O)Nc1ccc(Oc2ccccc2)cc1", "activity change, negative = inhibition": "-6.32% [at 11.4 µM]"}, {"smiles": "Cc1ccc(C(=O)N/N=C/c2nc3ccccc3n2C)cc1", "activity change, negative = inhibition": "-21.7%"}, {"smiles": "O=C(NC1C=CS(=O)(=O)C1)c1sc2ccccc2c1Cl", "note": "(stereo not drawn)", "activity change, negative = inhibition": "-11.1% [at 11.4 µM]"}, {"smiles": "CC(C)CC(=NNC(=O)c1ccncc1)c1cc(Cl)ccc1O", "Potency": "0.282 µM (active)"}, {"smiles": "O=C(C1CCC(CNS(=O)(=O)c2cccc3nsnc23)CC1)N1CC=C(c2ccccc2)CC1", "note": "(stereo not drawn)", "Potency": "3.16 µM (active)"}, {"smiles": "Cc1cc(C(=O)CN2C(=O)c3ccccc3S2(=O)=O)c(C)n1CC1CCCO1", "note": "(stereo not drawn)", "Potency": "0.501 µM (active)"}, {"smiles": "Cn1c(SCC(=O)N/N=C/c2ccc([N+](=O)[O-])s2)nnc1-c1ccccc1", "Potency": "22.4 µM (active)"}, {"smiles": "COc1ccc(-n2nc(C(=O)NCC(=O)Nc3cccc(Cl)c3)c3ccccc3c2=O)cc1OC", "activity change, negative = inhibition": "11.4%"}, {"smiles": "CN(CC(=O)NCc1ccc(F)cc1)CC(=O)Nc1ccc(Cl)c(C(F)(F)F)c1", "Potency": "17.8 µM (active)"}, {"smiles": "CCOC(=O)C1CCN(c2ncnc3c2cnn3-c2ccc(Cl)cc2)CC1", "Potency": "2.24 µM (active)"}, {"smiles": "CNc1nc2c(N)ncnc2n1[C@H]1O[C@@H](CO)[C@H](O)[C@@H]1O", "activity change, negative = inhibition": "119% [at 11.4 µM]"}, {"smiles": "COCC(=O)OC/C(O)=C(\\C#N)c1nc2ccccc2[nH]1", "activity change, negative = inhibition": "-13.1% [at 11.4 µM]"}, {"smiles": "N=c1n(CCCOc2ccccc2Cl)c2ccccc2n1CC(N)=O", "activity change, negative = inhibition": "2.57%"}, {"smiles": "CCc1ccc(NC(=O)C2CCN(S(=O)(=O)c3ccc4c(c3)CC(C)N4C(C)=O)CC2)cc1", "note": "(stereo not drawn)", "Potency": "3.16 µM (active)"}, {"smiles": "COc1cccc(/C=N/NC(=O)CNC(=O)C2COc3ccccc3O2)c1O", "note": "(stereo not drawn)", "Potency": "7.94 µM (active)"}, {"smiles": "COc1cccc2c1C(=N)c1c(O)c3c(c(O)c1C2=O)CC(O)(C(C)=O)CC3OC1CC(N)C(O)C(C)O1", "note": "(stereo not drawn)", "Potency": "0.282 µM (active)"}]}]}
